Among the data in the antibiotic and cytotoxicity screens of Wong et al. (2023) are growth inhibition call values, retold here.

SMILES strings stand for the structures. About 500 (1.3%) of roughly 39,000 compounds were called active. Shown is part of a subset that was picked to be rich in actives.

For this assay, the system named is S. aureus RN4220. The assay can be described thus: growth inhibition call (relative growth <= 0.2). To be noted: 50 µM.
For the molecule `C[C@H](CO)N1C[C@H](C)[C@@H](CN(C)Cc2ccc(C(=O)O)cc2)Oc2ccc(NC(=O)Cn3cnnn3)cc2C1=O`, the growth inhibition call was “inactive”.
As for `CO[C@@H]1[C@@H](O[C@@H]2O[C@H](C)[C@@H](O[C@H]3C[C@@](C)(O)[C@@H](OC(=O)CC(C)C)[C@H](C)O3)[C@H](N(C)C)[C@H]2O)[C@@H](CC=O)C[C@@H](C)[C@@H](O)/C=C\C=C/C[C@@H](C)OC(=O)C[C@H]1OC(C)=O`, the growth inhibition call is “active”.
To `CC(=O)O[C@H]1C[C@@]2(C)[C@@H](C[C@@H](O)[C@H]3[C@@]4(C)CC[C@@H](O)[C@@H](C)[C@H]4CC[C@@]32C)C1=C(CCC=C(C)C)C(=O)O` belongs “active”.
To `C[C@H](CO)N1C[C@H](C)[C@@H](CN(C)C(=O)Nc2ccccc2)Oc2c(NC(=O)C3CCOCC3)cccc2C1=O` belongs “inactive”; to `C[C@H]1CN([C@@H](C)CO)C(=O)c2cccc(NC(=O)c3cnccn3)c2O[C@H]1CN(C)Cc1ccc(C(=O)O)cc1`, “inactive”; to `C[C@@H]1CN([C@@H](C)CO)S(=O)(=O)c2ccc(C#Cc3ccc(F)cc3)cc2O[C@@H]1CN(C)C(=O)CN(C)C`, “inactive”.
To `O=C(O)c1cn(C2CC2)c2cc(N3CCNCC3)c(F)cc2c1=O` belongs “inactive”.
Consider `CO[C@@H]1CN(C)C(=O)c2ccc(NC(=O)C3CCOCC3)cc2OC[C@@H](C)N(C(=O)Nc2ccc(C(F)(F)F)cc2)C[C@H]1C`, for which the growth inhibition call is “active”.
Next, `COc1cc(Cc2cc3c(c(CCc4ccccc4)n2)[Si](C(C)C)(C(C)C)O[C@H]3c2ccccc2)cc(OC)c1OC`: “active”; `Cc1noc(C)c1NC(=O)Nc1ccc2c(c1)C(=O)N([C@H](C)CO)C[C@H](C)[C@@H](CN(C)C(=O)Nc1ccc(C(F)(F)F)cc1)O2`: “inactive”; `C[C@@H]1CN([C@@H](C)CO)C(=O)c2cccc(NC(=O)Nc3ccccc3)c2O[C@@H]1CN(C)C(=O)Nc1ccc(C(F)(F)F)cc1`: “inactive”.
To `Cc1cc(C(=O)Nc2cccc3c2O[C@H](CN(C)C(=O)Nc2ccccc2)[C@@H](C)CN([C@H](C)CO)C3=O)n(C)n1` belongs “inactive”; to `C[C@@H]1CN([C@H](C)CO)S(=O)(=O)c2ccc(C#CCN(C)C)cc2O[C@@H]1CN(C)Cc1ccccn1`, “inactive”; to `CC(=O)O[C@H]1C[C@@]2(C)[C@@H](C[C@@H](O)[C@H]3[C@@]4(C)CC[C@@H](O)[C@@H](C)[C@@H]4CC[C@@]32C)/C1=C(\CCC=C(C)C)C(=O)O`, “active”.
Turning to `CCC(CC)c1nc(Nc2ccccc2)c2ccccc2n1`, the growth inhibition call was “active”.
To `OCC(CO)NC1CC(O)(CO)C(O)C(O)C1O` (stereo not given) belongs “inactive”; to `C[C@@H]1CN([C@@H](C)CO)C(=O)c2cc(NC(=O)Nc3ccc(C(F)(F)F)cc3)ccc2O[C@@H](C)CCCCO[C@H]1CN(C)C(=O)C1CCCCC1`, “inactive”.
Next, `CO[C@@H]1CN(C)C(=O)c2ccc(NC(=O)Nc3cccc(F)c3)cc2OC[C@H](C)N(C(=O)Nc2c(C)noc2C)C[C@H]1C`: “inactive”; `C[C@H](CO)N1C[C@H](C)[C@H](CN(C)C(=O)Nc2cccc3ccccc23)Oc2c(NC(=O)Nc3ccc(C(F)(F)F)cc3)cccc2C1=O`: “inactive”; `CN1CCN(CC#N)C(=O)C12CCN([C@H]1CCOC1)CC2`: “inactive”.
To `C[C@H](CO)N1C[C@H](C)[C@H](CN(C)S(=O)(=O)c2ccccc2)Oc2ccc(NS(C)(=O)=O)cc2CC1=O` belongs “inactive”; to `C=CC1=C(C(=O)O)N2C(=O)[C@@H](NC(=O)/C(=N/O)c3csc(N)n3)[C@H]2SC1`, “active”.
In the case of `CC1(C)[C@@H](OC(=O)CCC(=O)O)CC[C@]2(C)[C@H]3C(=O)C=C4[C@@H]5C[C@@](C)(C(=O)O)CC[C@]5(C)CC[C@@]4(C)[C@]3(C)CC[C@@H]12`, the growth inhibition call was “inactive”.
With `C[C@H](CO)N1C[C@H](C)[C@@H](CN(C)C(=O)c2ccncc2)OCCCC[C@H](C)Oc2ccc(NS(=O)(=O)c3ccc(Cl)cc3)cc2C1=O`, the growth inhibition call is “inactive”.
Regarding `Cc1ccc(S(=O)(=O)N(C)C[C@H]2Oc3c(NC(=O)C4CC4)cccc3C(=O)N([C@H](C)CO)C[C@@H]2C)cc1`, the growth inhibition call is “inactive”.
To `C[C@@H]1CCCCO[C@@H](CN(C)C(=O)Nc2ccccc2)[C@@H](C)CN([C@H](C)CO)C(=O)c2cc(NC(=O)CCC(F)(F)F)ccc2O1` belongs “inactive”.
Next, `CCCC1CC(C(=O)NC(C(C)O)C2OC(SC)C(O)C(O)C2O)N(C)C1.Cl` (stereo not given): “active”.
To `C=CC[C@@H](CC(=O)NCCO)C(=O)NC[C@@H](OC(=O)[C@@H](CC=C)CC(=O)OC(C)(C)C)c1ccccc1` belongs “inactive”.
On to `Cc1ccc(S(=O)(=O)O)cc1.NC1CCN(c2nc3c(cc2F)c(=O)c(C(=O)O)cn3-c2ccc(F)cc2F)C1.O` (stereo not given), for which the growth inhibition call is “inactive”.
To `O=C(C[C@H]1CC[C@@H]2[C@H](COC[C@H](O)CN2C(=O)Nc2cc(Cl)cc(Cl)c2)O1)N1CCOCC1` belongs “inactive”.
To `O=c1[nH]c2ccsc2c(=O)n1CCO` belongs “inactive”; to `O=C(N[C@@H](c1ccccc1)c1ccc2ccccc2n1)C1CCN(Cc2ccc(Oc3ccccc3)cc2)CC1`, “inactive”.
Next, `C[C@H]1CCCCO[C@H](CN(C)S(=O)(=O)c2ccc(F)cc2)[C@@H](C)CN([C@@H](C)CO)C(=O)c2cc(NC(=O)Nc3cccc4ccccc34)ccc2O1`: “inactive”.
As to `C[C@@H]1CN([C@@H](C)CO)C(=O)Cc2cc(NC(=O)CCCN(C)C)ccc2O[C@H]1CN(C)S(C)(=O)=O`, the growth inhibition call was “inactive”.
On to `O=[N+]([O-])c1cncn1CCN1CCOCC1`, for which the growth inhibition call was “inactive”.
